In assay [1] the target is RAF proto-oncogene serine/threonine-protein kinase (Homo sapiens) (UniProt P04049). Conditions: at 1 µM.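 Note: values are the mean percent inhibition of CRAF.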
The target in assay [2] is T1, Interleukin-1 receptor-associated kinase 4 (Homo sapiens) (UniProt Q9NWZ3).
T1 sequence (whole entry): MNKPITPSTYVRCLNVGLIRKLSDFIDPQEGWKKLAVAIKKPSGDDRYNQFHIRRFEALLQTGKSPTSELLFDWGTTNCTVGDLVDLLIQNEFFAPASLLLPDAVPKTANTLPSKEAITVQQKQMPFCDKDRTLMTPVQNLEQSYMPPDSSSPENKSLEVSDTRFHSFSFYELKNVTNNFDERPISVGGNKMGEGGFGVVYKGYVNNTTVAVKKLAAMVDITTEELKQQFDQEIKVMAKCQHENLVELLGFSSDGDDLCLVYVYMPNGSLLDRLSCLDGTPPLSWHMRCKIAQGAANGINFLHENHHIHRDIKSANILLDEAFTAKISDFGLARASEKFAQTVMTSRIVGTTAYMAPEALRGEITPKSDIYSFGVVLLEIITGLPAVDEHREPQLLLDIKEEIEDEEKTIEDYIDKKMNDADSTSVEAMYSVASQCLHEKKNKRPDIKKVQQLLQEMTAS
The conditions noted are these: at 0.1 µM.

Assay [3] has as its target T1, Interleukin-1 receptor-associated kinase 4 (Homo sapiens). Conditions: at 1 µM.
For assay [4], the target named is Leucine-rich repeat serine/threonine-protein kinase 2 (Homo sapiens) (UniProt Q5S007). The conditions noted are these: at 0.1 µM.
Leucine-rich repeat serine/threonine-protein kinase 2 (Homo sapiens), sequence (Q5S007 whole entry): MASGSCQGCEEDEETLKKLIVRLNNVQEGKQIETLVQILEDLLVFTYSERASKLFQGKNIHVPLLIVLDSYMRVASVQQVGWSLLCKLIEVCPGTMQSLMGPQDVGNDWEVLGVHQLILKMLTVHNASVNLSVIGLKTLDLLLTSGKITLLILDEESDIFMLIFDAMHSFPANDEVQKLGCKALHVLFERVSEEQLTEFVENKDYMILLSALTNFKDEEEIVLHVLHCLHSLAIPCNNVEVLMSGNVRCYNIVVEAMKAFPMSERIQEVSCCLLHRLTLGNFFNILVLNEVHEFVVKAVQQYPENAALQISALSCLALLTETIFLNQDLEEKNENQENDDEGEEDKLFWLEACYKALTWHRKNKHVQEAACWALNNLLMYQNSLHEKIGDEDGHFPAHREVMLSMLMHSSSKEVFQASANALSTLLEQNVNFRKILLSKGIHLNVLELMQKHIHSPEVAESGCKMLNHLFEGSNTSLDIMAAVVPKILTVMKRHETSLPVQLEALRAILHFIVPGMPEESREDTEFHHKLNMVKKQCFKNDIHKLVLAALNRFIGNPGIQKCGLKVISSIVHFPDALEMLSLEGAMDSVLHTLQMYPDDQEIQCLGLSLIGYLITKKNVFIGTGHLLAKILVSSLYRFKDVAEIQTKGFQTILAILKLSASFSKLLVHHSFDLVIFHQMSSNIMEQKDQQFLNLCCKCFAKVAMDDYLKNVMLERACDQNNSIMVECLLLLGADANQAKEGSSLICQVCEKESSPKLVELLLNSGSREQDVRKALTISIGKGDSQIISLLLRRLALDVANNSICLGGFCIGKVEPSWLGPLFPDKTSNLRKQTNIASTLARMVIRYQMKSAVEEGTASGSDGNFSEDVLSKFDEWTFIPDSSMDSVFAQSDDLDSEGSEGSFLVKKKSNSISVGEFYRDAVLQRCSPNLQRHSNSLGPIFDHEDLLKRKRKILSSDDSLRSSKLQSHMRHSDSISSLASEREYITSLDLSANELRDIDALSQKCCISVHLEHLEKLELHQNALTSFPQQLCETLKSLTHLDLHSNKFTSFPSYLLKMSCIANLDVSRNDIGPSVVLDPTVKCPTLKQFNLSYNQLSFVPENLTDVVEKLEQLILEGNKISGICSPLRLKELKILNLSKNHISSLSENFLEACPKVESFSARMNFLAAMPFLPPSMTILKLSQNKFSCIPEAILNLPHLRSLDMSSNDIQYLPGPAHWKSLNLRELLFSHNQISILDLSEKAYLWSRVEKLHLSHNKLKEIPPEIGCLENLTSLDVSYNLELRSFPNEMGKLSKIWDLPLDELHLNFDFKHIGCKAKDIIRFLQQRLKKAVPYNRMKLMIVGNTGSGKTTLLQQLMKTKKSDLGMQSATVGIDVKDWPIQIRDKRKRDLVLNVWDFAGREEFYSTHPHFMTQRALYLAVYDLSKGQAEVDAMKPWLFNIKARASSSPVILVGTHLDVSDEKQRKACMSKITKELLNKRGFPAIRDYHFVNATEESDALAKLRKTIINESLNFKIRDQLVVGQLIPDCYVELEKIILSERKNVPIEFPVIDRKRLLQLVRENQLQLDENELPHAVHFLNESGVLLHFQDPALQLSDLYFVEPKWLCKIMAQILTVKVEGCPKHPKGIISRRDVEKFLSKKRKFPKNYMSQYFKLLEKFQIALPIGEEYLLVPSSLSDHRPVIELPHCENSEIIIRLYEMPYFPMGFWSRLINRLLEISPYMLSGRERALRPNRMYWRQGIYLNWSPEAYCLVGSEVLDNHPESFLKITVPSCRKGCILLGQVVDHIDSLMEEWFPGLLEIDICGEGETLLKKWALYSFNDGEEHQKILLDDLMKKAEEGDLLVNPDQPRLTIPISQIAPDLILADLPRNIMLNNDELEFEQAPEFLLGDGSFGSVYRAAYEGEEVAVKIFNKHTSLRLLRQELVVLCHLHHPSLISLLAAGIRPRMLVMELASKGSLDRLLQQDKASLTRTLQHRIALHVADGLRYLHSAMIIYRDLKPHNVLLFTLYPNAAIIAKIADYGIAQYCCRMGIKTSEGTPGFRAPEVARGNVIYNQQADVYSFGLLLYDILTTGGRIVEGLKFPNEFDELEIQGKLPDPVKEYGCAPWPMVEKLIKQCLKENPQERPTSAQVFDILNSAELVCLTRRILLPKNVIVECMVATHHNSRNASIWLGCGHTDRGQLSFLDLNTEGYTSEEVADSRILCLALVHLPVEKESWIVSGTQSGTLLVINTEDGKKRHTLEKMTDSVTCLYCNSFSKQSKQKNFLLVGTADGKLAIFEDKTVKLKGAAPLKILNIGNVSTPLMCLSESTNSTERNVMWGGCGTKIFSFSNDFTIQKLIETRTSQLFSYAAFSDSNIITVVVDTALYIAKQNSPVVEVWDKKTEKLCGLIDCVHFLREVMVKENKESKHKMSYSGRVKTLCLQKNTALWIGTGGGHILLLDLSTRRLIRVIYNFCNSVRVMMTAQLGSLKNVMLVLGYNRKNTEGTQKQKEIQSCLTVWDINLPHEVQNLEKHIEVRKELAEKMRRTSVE
The target is the same in assay [5]. The conditions noted are these: at 1 µM.
Assay [6] relates to Leucine-rich repeat serine/threonine-protein kinase 2 (Homo sapiens), Q5S007 [G2019S]. The conditions noted are these: at 0.1 µM.
Leucine-rich repeat serine/threonine-protein kinase 2 (Homo sapiens), Q5S007 [G2019S], sequence (Q5S007 whole entry G2019S): as the sequence (Q5S007 whole entry) above, with G2019S counted along it
For assay [7] the test system is unchanged. The conditions noted are these: at 1 µM.

RAF proto-oncogene serine/threonine-protein kinase (Homo sapiens), sequence (P04049 whole entry): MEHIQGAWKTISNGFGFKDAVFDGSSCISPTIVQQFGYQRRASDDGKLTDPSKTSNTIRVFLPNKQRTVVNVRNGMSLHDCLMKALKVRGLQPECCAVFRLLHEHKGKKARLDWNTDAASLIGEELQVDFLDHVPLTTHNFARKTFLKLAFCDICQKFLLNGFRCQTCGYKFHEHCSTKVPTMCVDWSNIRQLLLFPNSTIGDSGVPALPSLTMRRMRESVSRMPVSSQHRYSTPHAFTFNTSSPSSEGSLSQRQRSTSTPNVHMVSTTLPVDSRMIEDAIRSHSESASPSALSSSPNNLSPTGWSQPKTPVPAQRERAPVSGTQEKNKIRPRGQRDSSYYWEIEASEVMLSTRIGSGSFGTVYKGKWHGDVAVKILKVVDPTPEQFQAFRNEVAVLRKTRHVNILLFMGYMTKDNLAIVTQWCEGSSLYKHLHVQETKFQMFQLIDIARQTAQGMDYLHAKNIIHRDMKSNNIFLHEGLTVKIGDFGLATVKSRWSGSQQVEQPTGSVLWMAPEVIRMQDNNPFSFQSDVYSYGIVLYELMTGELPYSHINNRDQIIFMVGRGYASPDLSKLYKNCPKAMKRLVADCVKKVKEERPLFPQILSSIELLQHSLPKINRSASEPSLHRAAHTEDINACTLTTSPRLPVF

Consider `CN1CCN(CCCNc2nc3ccc(Oc4ccc(NC(=O)Nc5cc(C(F)(F)F)ccc5F)cc4)cc3[nH]2)CC1`, for which the inhibition was -5.93% in assay [1]; -3.98% in assay [2]; 1.11% in assay [3]; 0.2% in assay [4]; 9.72% in assay [5]; 0.21% in assay [6]. The inhibition in assay [7] was 4.43%.

Turning to `COc1ccc2ncn(-c3cc(O[C@H](C)c4ccccc4Cl)c(C(N)=O)s3)c2c1`, the inhibition is 0.5% in assay [1]; 1.46% in assay [2]; 1.82% in assay [3]; -2.19% in assay [4]; 9.87% in assay [5]; 2.01% in assay [6]. For the same compound, the inhibition in assay [7] was determined as 20.2%.

On to `Nc1nccc(-c2c(-c3ccc(F)cc3)ncn2C2CCC(O)CC2)n1` (centres undefined), for which the inhibition in assay [1] was -9.19%; in assay [2], -0.79%; in assay [3] it was -1%; in assay [4], -0.71%; in assay [5] it was 0.86%; in assay [6], 1.56%. Further, the inhibition in assay [7] is 4.03%.

As to `C[C@@H](Oc1cc(-n2cnc3ccc(OC4CCN(C)CC4)cc32)sc1C(N)=O)c1ccccc1Cl`, the inhibition in assay [1] is 0.92%; in assay [2] it was 1.54%; in assay [3] it was 3.69%; in assay [4], -3.8%; in assay [5], 6.57%; in assay [6], -1.8%. Further, in assay [7], the inhibition was 13.5%.

For `COc1ccc(C2=C(N3CCc4ccccc43)C(=O)NC2=O)cc1`, the inhibition in assay [1] was -3.87%; in assay [2], 5.89%; in assay [3], 2.48%; in assay [4], 3.04%; in assay [5], 10.9%; in assay [6] it was 4.7%. Moreover, the inhibition in assay [7] was 13.9%.

In the case of `COc1cc2ncn(-c3cc(OCCc4ccccc4)c(C(N)=O)s3)c2cc1OC`, the inhibition was -9.47% in assay [1]; 2.95% in assay [2]; 0.72% in assay [3]; 4.52% in assay [4]; 10.8% in assay [5]; 6.42% in assay [6]. For the same compound, in assay [7], the inhibition turned out to be 32.5%.

With `CN(C)CCCNc1nccc(-c2c(-c3ccc(F)cc3)nn3cc(C(F)(F)F)ccc23)n1`, the inhibition is 0.11% in assay [1]; -2.77% in assay [2]; 1.66% in assay [3]; -2% in assay [4]; 1.95% in assay [5]; -0.33% in assay [6]. In addition, the inhibition in assay [7] worked out at 2.73%.

In the case of `CCc1cccc(CC)c1/C=C/c1cncc(C(=O)NC)c1`, the inhibition in assay [1] was -1.79%; in assay [2], -3.49%; in assay [3] it was 1.51%; in assay [4] it was 3.05%; in assay [5], 4.51%; in assay [6] it was 2.33%. Also, the inhibition in assay [7] worked out at 7.93%.

In the case of `NC(=O)Cc1ccccc1Oc1nccc(-c2c(-c3ccc(F)cc3)ncn2C2CCNCC2)n1`, the inhibition is -7.05% in assay [1]; 3.72% in assay [2]; 1.16% in assay [3]; 6.61% in assay [4]; 2.56% in assay [5]; 6.11% in assay [6]. Further, the inhibition in assay [7] was 8.33%.

Regarding `COc1ccc2cc(-c3c(-c4ccncc4)nc(-c4ccc(S(C)(=O)=O)cc4C)n3C)ccc2c1`, the inhibition came out at 2.24% in assay [1]; 3.69% in assay [2]; 2.09% in assay [3]; 1.75% in assay [4]; 6.91% in assay [5]; 2.55% in assay [6]. Also, the inhibition in assay [7] worked out at 10.2%.

Turning to `COc1ccc2cc(-c3c(-c4ccncc4)nc(-c4ccc([S+](C)[O-])cc4C)n3C)ccc2c1` (centres undefined), the inhibition was 2.82% in assay [1]; -4.88% in assay [2]; -0.25% in assay [3]; -0.88% in assay [4]; 0.64% in assay [5]; 0.88% in assay [6]. In assay [7], the inhibition came out at 4.04%.

Turning to `CCN(CC)Cc1ccc(Nc2nccc(-c3cnn4ncccc34)n2)cc1`, the inhibition was 1.56% in assay [1]; 1.17% in assay [2]; 3.85% in assay [3]; -6.19% in assay [4]; 8.65% in assay [5]; 0.1% in assay [6]. The inhibition in assay [7] worked out at 19%.

Consider `COc1cc(Nc2ncc3c(C)nc(-c4cccc(Oc5ccccc5)c4)n3n2)cc(OC)c1OC`, for which the inhibition in assay [1] was -0.45%; in assay [2], -1.6%; in assay [3], 0.83%; in assay [4], 11.7%; in assay [5], 18.3%; in assay [6], 13.8%. Further, the inhibition in assay [7] was determined as 47.3%.

For `Fc1ccc(-c2ncn(C3CCNCC3)c2-c2ccnc(Oc3ccc(Oc4ccccc4)cc3)n2)cc1`, the inhibition in assay [1] came to 0.47%; in assay [2], 1.5%; in assay [3], 1.78%; in assay [4], 0.62%; in assay [5], 5.34%; in assay [6], 5.08%. Further, the inhibition in assay [7] was determined as 8.01%.

`NC(=O)c1ccc(Oc2nccc(-c3c(-c4ccc(F)cc4)ncn3C3CCNCC3)n2)cc1`: the inhibition is 0.88% in assay [1]; 2.75% in assay [2]; 3.85% in assay [3]; 0.29% in assay [4]; 5.49% in assay [5]; 3.7% in assay [6]. Besides, the inhibition in assay [7] was found to be 7.46%.

With `COc1cccc(-n2cnc3c(N/N=C/c4ccncc4)ncnc32)c1`, the inhibition in assay [1] was -4.3%; in assay [2] it was -2.35%; in assay [3] it was 0.01%; in assay [4] it was -1.76%; in assay [5], 7.17%; in assay [6], 0.11%. Moreover, the inhibition in assay [7] was 18.1%.

For `CCc1nccc2c1nc(-c1nonc1N)n2CC`, the inhibition was -5.16% in assay [1]; 2.27% in assay [2]; -1.82% in assay [3]; 0.68% in assay [4]; 2.47% in assay [5]; 0.78% in assay [6]. In assay [7], the inhibition came out at 2.99%.

Source of the values: ChEMBL document CHEMBL1961873, “Compounds: GSK PKIS; Assays: Nanosyn kinase panel” (2012).
